# Measurements reported in PubChem BioAssay (EPA / NIEHS).
# Results filed as inconclusive are left out. Active and inactive are the calls of the source. How the source made its calls: active means hit-call score of the fitted dose curve at least 0.9, where 1 is the maximum; inconclusive means response in the unintended direction; inactive means score below 0.9.
# Experiment: ACEA_ER_AUC_viability: ACEA Biosciences xCELLigence Real-Time Cell Analysis on Estrogen Receptor Agonism for Viability (AID 2283782);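 further: hit means loss of impedance signal meaning reduced cell growth or viability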
# Outline: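 Viability endpoint: reduced impedance area under the curve relative to DMSO, recorded by real-time electrode sensing over ~80 h of continuous exposure. Duplicate plates of T47D in hormone-depleted medium; eight concentrations, 1:4 dilutions, 100 uM maximum.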
SMILES,AC50,outcome
CC1=CC(O)CC(C)(C)C1 (centres undefined),71.8 µM (active),–
CN(C)c1ccc(C=O)cc1,–,inactive
N[C@@H](CCC(=O)O)C(=O)O,–,inactive
CCOC(=O)CC(C)C,–,inactive
CCCCCCCC1CCCC1=O (centres undefined),–,inactive
C/C=C(\C)C(=O)OC/C=C(\C)CCC=C(C)C,78.2 µM (active),–
C1COCO1,–,inactive
CC1=CC(=O)[C@H]2C[C@@H]1C2(C)C,31 µM (active),–
CCCCCCOC(C)=O,38.5 µM (active),–
CC1(C)[C@H](C=C(Cl)Cl)[C@H]1C(=O)OCc1cccc(Oc2ccccc2)c1,12.5 µM (active),–
[Cu+],–,inactive
O=S1(=O)CC=CC1,–,inactive
c1ccc(Sc2ccccc2)cc1,83.4 µM (active),–
CN(C)CCC=C1c2ccccc2CCc2ccccc21,26.2 µM (active),–
CC(=O)OC/C=C(C)/C=C/C=C(C)/C=C/C1=C(C)CCCC1(C)C,68.5 µM (active),–
CCOC(=O)C=Cc1ccccc1,–,inactive
FC(F)(F)c1ccc(Cl)c(Cl)c1,–,inactive
CCCCCC#CC(=O)OC,50 µM (active),–

SMILES,AC50,outcome
CCOC(=O)CCCCCCCCC(=O)OCC,–,inactive
CCCCOCCOC(=O)c1ccccc1C(=O)OCCOCCCC,–,inactive
CC(=O)CCc1ccc(O)cc1,–,inactive
N#CCCNCCC#N,–,inactive
CCCCOC(=O)C(C)OC(=O)CCC (centres undefined),–,inactive
CC/C=C\CCOC(C)OCC (centres undefined),–,inactive
CC(C)(C)C1CCC(O)CC1 (centres undefined),–,inactive
CC(=N[Si](C)(C)C)O[Si](C)(C)C,–,inactive
NNC(=O)OCc1ccccc1,–,inactive
O=C(C=Cc1ccccc1)OCCCc1ccccc1,60 µM (active),–
CC/C=C\CCCCCCCCCCOC(C)=O,–,inactive
O=C1OCc2ccccc21,–,inactive
O=c1cc[nH]cc1,–,inactive
CC(=O)c1cccnc1,–,inactive
C=CCOC(=O)/C=C\C(=O)OCC=C,94.9 µM (active),–
NC(=O)NC(N)=O,–,inactive
OCCN1CCOCC1,–,inactive

# Experiment: STM_H9_NormalizedViability: Cytotoxicity Assessment at 120 hours in the Stemina devTOX quickPredict H9 human embryonic stem cell (hESC)-based Assay (AID 2283784)
# Outline: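 Viability endpoint: background-corrected CellTiter-Fluor RFU expressed relative to the 0.1% DMSO mean on each plate. Undifferentiated H9 cells were treated with daily re-dosing and media change, and loss of signal was fitted.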
SMILES,outcome,AC50
CCCCCCOC(C)=O,inactive,–
CC(=O)OC/C=C(C)/C=C/C=C(C)/C=C/C1=C(C)CCCC1(C)C,–,87.5 µM (active)
CCOC(=O)C=Cc1ccccc1,inactive,–
O=C(O)c1ccccc1O,–,7090 µM (active)
